Assay [1] can be described thus: Tanguay_ZF_120hpf_PIG_legacy: (Legacy) Oregon State University Tanguay Lab 120 Hour Post-fertilization zebrafish Assay for Pigmentation Malformation (AID 2283650). In outline: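 Brightfield scoring of pigmentation malformation at 120 hpf, recorded as binary present/absent per larva. Exposure: dechorionated 5D wild-type embryos, one per well, static from 6 hpf at 28C, final DMSO 0.64% (vol/vol). Dead embryos not scored.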

Assay [2] is described as follows: Tanguay_ZF_120hpf_CIRC_legacy: (Legacy) Oregon State University Tanguay Lab 120 Hour Post-fertilization zebrafish Assay for Circulatory Malformation (AID 2283651). An outline of the steps:
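Binary circulatory-malformation call at 120 hpf via brightfield imaging, relative to DMSO controls. Embryos (5D strain, chorion removed) received static, light-shielded exposure at 28C.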

Assay [3] in a line: Tanguay_ZF_120hpf_SWIM_legacy: (Legacy) Oregon State University Tanguay Lab 120 Hour Post-fertilization zebrafish Assay for Swim Bladder Malformation (AID 2283654).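 Note: swim bladder malformation in each larva scored yes or no under brightfield.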 In outline: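 Tropical 5D embryos dechorionated at 4 hpf; 1 embryo/well from 6 hpf; static, sealed, dark exposure at 28C until 120 hpf; final DMSO 0.64%; 5uM trimethyltin chloride positive control; swim bladder defect recorded yes/no; dead embryos not scored.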

Assay [4] is described as follows: Tanguay_ZF_120hpf_TRUN_legacy: (Legacy) Oregon State University Tanguay Lab 120 Hour Post-fertilization zebrafish Assay for Truncated Body (AID 2283655). An outline of the steps:
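Whole-embryo zebrafish screen: dechorionated 5D embryos, static exposure 6–120 hpf, 28C, sealed foil-covered plates, 0.64% DMSO. Binary truncation call; gain of signal versus DMSO baseline.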

The nature of assay [5]: CCTE_Simmons_CellTiterGLO_HEK293T: Viability Assessment in CCTE's Assays for Thyroperoxidase (TPO) Inhibition, Simmons Lab (AID 2283665).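 For AC50: cells exposed to compound for 24 h before readout; actives reduce ATP signal below DMSO vehicle meaning cytotoxicity.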 An outline of the steps: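 ATP depletion measured in HEK293T cells after 24 h dosing (8 concentrations, 5 nM–87.5 uM final; DMSO 0.5%) using CellTiter-Glo luminescence; curves fit for loss of signal against DMSO baseline.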
Assay [6] can be described thus: Tanguay_ZF_120hpf_TR_legacy: (Legacy) Oregon State University Tanguay Lab 120 Hour Post-fertilization zebrafish Assay for Touch Response (AID 2283667). In outline:
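Binary touch-response call at 120 hpf, analysed as gain of signal versus DMSO baseline. Wild-type 5D larvae, static exposure at 28C, 0.64% DMSO final; 5uM trimethyltin chloride as positive control.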

Assay [7] can be described thus: CCTE_Padilla_ZF_144hpf_TERATOSCORE: (Legacy) CCTE's 144 Hour Post-fertilization zebrafish Assay Teratoscore, Padilla Lab (AID 2283679; active = hit-call score of the fitted dose curve at least 0.9, where 1 is the maximum; inactive = score below 0.9;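 for AC50: zebrafish embryos with chorions exposed by immersion from 6-8 hpf to 5 dpf with daily renewal; teratogenicity score from eye scoring of death hatching and malformations at 144 hpf; higher score means more developmental defects relative to DMSO baseline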). An outline of the steps:
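Larvae scored by eye at 144 hpf for death, hatching and malformations after a day in clean Hanks'. Before that, daily-renewed exposure at 80 uM (0.4% DMSO, 26C) from roughly 6-8 hpf through 5 dpf, 4 embryos per chemical.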

Read-out in assay [8]: kallikrein-3 (KLK3), KLK3 (gene 354)
Description: LTEA_HepaRG_KLK3: Life Technologies and Expression Analysis (LTEA) Assay for kallikrein-3 (KLK3) using HepaRG (AID 2283652; active = hit-call score of the fitted dose curve at least 0.9, where 1 is the maximum; inactive = score below 0.9). Particulars: mRNA level, 48 h; actives raise or lower the signal. An outline of the steps: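 KLK3 transcript levels were measured by TaqMan qRT-PCR with normalisation to three housekeeping genes. HepaRG cultures received chemicals for 48 h at up to 100 uM (half-log, 8 points, 0.5% DMSO vehicle), fitted in both directions against DMSO.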

Read-out in assay [9]: solute carrier (SLC22A6), SLC22A6 (gene 9356)
The assay can be described thus: LTEA_HepaRG_SLC22A6: Life Technologies and Expression Analysis (LTEA) Assay for solute carrier (SLC22A6) using HepaRG (AID 2283653; active = hit-call score of the fitted dose curve at least 0.9, where 1 is the maximum; inactive = score below 0.9). Particulars: mRNA level, 48 h; actives raise or lower the signal. In outline: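 HepaRG, human liver line; 48 h chemical exposure; 8-pt half-log series from 100 uM in 0.5% DMSO, duplicate wells. Readout: TaqMan qRT-PCR of SLC22A6 mRNA, housekeeping-normalised; bidirectional curve fit vs DMSO baseline.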

A short description of assay [10]: Tanguay_ZF_120hpf_NC_legacy: (Legacy) Oregon State University Tanguay Lab 120 Hour Post-fertilization zebrafish Assay for Notochord and Tail Malformation (AID 2283656). In outline: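 Binary notochord-distortion calls, made by brightfield inspection, form the read-out; activity is fitted in the positive direction against DMSO. Exposure ran statically from 6 to 120 hpf at 28C with 0.64% DMSO.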

Records with an inconclusive call do not appear. Activity calls are given as the source filed them. Rule for the calls, unless noted: active = hit-call score of the fitted dose curve at least 0.9, where 1 is the maximum; inconclusive = response in the unintended direction; inactive = score below 0.9.

Consider `Nc1cc(Cl)cc(C(=O)O)c1Cl`, for which the compound was classed as inactive in [1], in assay [2], in assay [3], in [4], in [5] and in [6]. Moreover, the outcome in assay [7] was inactive.

For the compound `CS(=O)(=O)NC(=O)c1cc(Oc2ccc(C(F)(F)F)cc2Cl)ccc1[N+](=O)[O-]`, the outcome in assay [1], in assay [2], in assay [3], in assay [4] and in [6] was inactive. Moreover, in [7], the half-maximal activity concentration (AC50) is 0.128 µM (active).

For `C1=Cc2cccc3cccc1c23`, the call in assay [1], in [2], in assay [8], in assay [9], in assay [3] and in assay [10] was inactive. In addition, in [6], the compound was called inactive.

With `COc1cc(C=O)cc2c1[C@H](COC(N)=O)[C@]1(OC(C)=O)ON2C[C@H]2[C@@H]1N2C(C)=O`, the call in [1], in assay [2], in assay [3], in assay [4] and in assay [7] was inactive.

For the compound `Cc1ccc(N)c(N)c1`, the compound was classed as inactive in [1], in [2], in assay [3], in [10], in [5] and in assay [6]. The AC50 in [7] is 80.4 µM (active).

Turning to `C[C@]12C=CC3=C4CCC(=O)C=C4CC[C@H]3[C@@H]1CC[C@@H]2O`, the call in [1], in assay [2], in assay [9], in assay [4] and in assay [6] was inactive. The concentration at half-maximal activity (AC50) in [5] was 6.42 µM (active); in assay [7], 31 µM (active).

For the compound `CC(O)CCO` (stereo unspecified), the call in [1], in assay [2], in assay [3], in [10], in assay [6] and in [7] was inactive.

Take `CCCCC(CC)COC(=O)c1ccc(C(=O)OCC(CC)CCCC)c(C(=O)OCC(CC)CCCC)c1` (stereo unspecified): the call in assay [1], in assay [2], in assay [3], in assay [4], in assay [5] and in [6] was inactive.

As for `[As]#[In]`, the outcome in [1], in assay [2], in assay [3] and in assay [6] was inactive.

Turning to `Nc1ccc(Cl)cc1N`, the compound was called inactive in [1], in assay [2], in [9], in assay [5] and in [6]. Moreover, in assay [7], the concentration at half-maximal activity (AC50) is 15 µM (active).

Turning to `c1ccc(C2CO2)cc1` (stereo unspecified), the call in assay [1], in assay [2], in assay [3] and in [6] was inactive.

As for `CC(C)COC(=O)c1ccccc1C(=O)OCC(C)C`, the compound was classed as inactive in [1], in assay [2], in assay [8], in [9], in assay [3] and in [10]. For the same compound, the outcome in assay [6] was inactive. Further, in [7], the concentration at half-maximal activity (AC50) was 2.53 µM (active).

`Nc1ccc(Oc2ccc(N)cc2)cc1`: the call in [1], in assay [2], in assay [3], in [10], in assay [5] and in assay [6] was inactive.

In the case of `Clc1ccc(C(c2ccc(Cl)cc2)C(Cl)(Cl)Cl)cc1`, the compound was called inactive in [1], in [2], in [3], in assay [4] and in assay [10]. Also, the AC50 in [7] was 3.44 µM (active).

With `Cc1ccc([N+](=O)[O-])cc1`, the outcome in assay [1], in assay [2], in assay [8], in assay [9], in [4] and in [10] was inactive. In [6], the result was inactive.

Regarding `Brc1ccc(Oc2ccccc2)cc1`, the outcome in assay [1], in assay [2], in assay [3], in [4], in assay [10] and in assay [6] was inactive. Further, the half-maximal activity concentration (AC50) in [7] is 44.7 µM (active).

`COC(=O)Nc1nc2ccccc2[nH]1`: the compound was classed as inactive in assay [1], in assay [2], in assay [3] and in assay [6]. For the same compound, the AC50 in assay [5] is 1.41 µM (active); in [7], 2.61 µM (active).

Consider `O=C(Oc1ccc(Br)cc1)N1CCN2CCC1CC2`, for which the compound was classed as inactive in assay [1] and in [2].

As to `ClCCOCCCl`, the compound was called inactive in assay [1], in assay [2], in assay [3] and in assay [6].

For the compound `CCCCCCCCOC(=O)c1ccc(C(=O)OCCCCCCCC)c(C(=O)OCCCCCCCC)c1`, the compound was called inactive in [1], in assay [2], in assay [3] and in assay [6].

On to `CN(C)C(=O)Nc1ccc(Cl)cc1`, for which the call in [1], in assay [2], in assay [8], in [9], in assay [3] and in assay [5] was inactive. Also, the result in assay [6] was inactive.

As for `ClC1=C(Cl)C2(Cl)C3C(Cl)C=CC3C1(Cl)C2(Cl)Cl` (stereo unspecified), the result in assay [1], in assay [2], in [8], in assay [9] and in [6] was inactive. Besides, the half-maximal activity concentration (AC50) in assay [7] was 3.23 µM (active).

Regarding `CNC(=O)Oc1cccc2c1OC(C)(C)C2`, the compound was called inactive in assay [1], in assay [2], in assay [3], in assay [10] and in assay [6].

Regarding `[Cl-].[Cl-].[Hg+2]`, the AC50 in assay [1] is 1.05 µM (active); in [2], 3.58 µM (active); in assay [3], 1.02 µM (active); in [5], 0.939 µM (active); in assay [6] it was 1.15 µM (active); in assay [7], 0.0826 µM (active).

On to `CCN(CC)CCO`, for which the outcome in [1], in assay [2], in [9] and in assay [6] was inactive.

With `CC(C)(C)OOC(C)(C)CCC(C)(C)OOC(C)(C)C`, the outcome in assay [1], in [2], in assay [3] and in assay [6] was inactive.

Take `CCCCCOC(=O)c1ccccc1C(=O)OCCCCC`: the result in assay [1], in [2], in assay [3] and in [6] was inactive. Besides, the AC50 in assay [7] is 4.55 µM (active).

As for `Cn1cc(-c2ccccc2)c(=O)c(-c2cccc(C(F)(F)F)c2)c1`, the result in assay [1], in [2] and in assay [4] was inactive. For the same compound, the concentration at half-maximal activity (AC50) is 41.1 µM (active) in assay [6] and 57 µM (active) in assay [7].

For `CC(C)(OOC(C)(C)c1ccccc1)c1ccccc1`, the call in assay [1], in [2], in [3] and in assay [6] was inactive. In addition, in assay [7], the AC50 was 15.4 µM (active).

With `O=C(Nc1ccccc1)c1ccccc1I`, the outcome in assay [1], in assay [10] and in assay [6] was inactive. The AC50 is 76.6 µM (active) in [2] and 5.47 µM (active) in assay [7].

For the compound `CN(C)c1ccccc1`, the outcome in assay [1], in assay [2], in [4], in assay [10] and in [6] was inactive.

In the case of `CCC12COCN1COC2`, the outcome in assay [1], in assay [2], in [4], in assay [6] and in [7] was inactive.

Take `O=C1CCCO1`: the compound was called inactive in assay [1], in assay [2], in [4] and in assay [6].

Regarding `CCCCCCCCn1sccc1=O`, the call in assay [1], in [2], in assay [10] and in assay [6] was inactive. Besides, the AC50 in [7] is 0.523 µM (active).

Source of the values: PubChem BioAssay (EPA / NIEHS).
